A selection: hits, their analogues and other compounds. The true share with any hit is near 1.5%.
EBV gp42 inh – EBV gp42 inhibition; inhibition, % (tested at 21.74 µM); actives 0.42% (n = 220,000); AID 1085; Fluorescence polarization binding assay, mP read-out; in the data active means inhibition above about 50%
eLon inh – E. coli protease La inhibition | inhibition, % at 7.94 µM | P0A9M0 | actives 0.42% (n = 360,000) | purified E. coli Lon protease, fluorescence polarization; in the data active means inhibition above about 13%, passing the limit was not always enough;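 further: 0% = enzyme with probe and DMSO and 100% = no enzyme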
Target sequence (P0A9M0 whole entry, looked up): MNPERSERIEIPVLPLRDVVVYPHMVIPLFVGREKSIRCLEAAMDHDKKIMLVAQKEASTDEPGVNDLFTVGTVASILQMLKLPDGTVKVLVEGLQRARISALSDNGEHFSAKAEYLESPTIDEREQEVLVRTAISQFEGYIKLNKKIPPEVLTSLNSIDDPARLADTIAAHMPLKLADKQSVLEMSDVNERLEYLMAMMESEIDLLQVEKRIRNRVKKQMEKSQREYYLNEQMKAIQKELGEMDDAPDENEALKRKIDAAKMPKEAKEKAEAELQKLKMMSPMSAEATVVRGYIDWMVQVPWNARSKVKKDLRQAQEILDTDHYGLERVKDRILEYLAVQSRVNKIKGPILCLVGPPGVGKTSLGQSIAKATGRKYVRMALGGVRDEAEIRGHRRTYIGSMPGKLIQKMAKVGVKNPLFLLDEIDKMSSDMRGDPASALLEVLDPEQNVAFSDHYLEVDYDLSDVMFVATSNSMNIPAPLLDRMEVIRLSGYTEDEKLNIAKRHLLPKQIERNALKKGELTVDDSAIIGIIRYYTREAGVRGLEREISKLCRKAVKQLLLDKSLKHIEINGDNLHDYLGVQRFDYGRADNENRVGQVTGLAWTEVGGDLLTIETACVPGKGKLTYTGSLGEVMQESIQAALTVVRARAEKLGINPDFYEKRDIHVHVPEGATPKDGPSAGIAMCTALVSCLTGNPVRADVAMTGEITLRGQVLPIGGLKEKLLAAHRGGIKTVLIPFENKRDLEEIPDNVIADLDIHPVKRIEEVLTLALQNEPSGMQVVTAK
GLD-1 RNA inh – GLD-1-TGE RNA interaction inhibition (C. elegans); AID 2280; purified GLD-1 + fluorescein TGE RNA, fluorescence polarization; Q17339; actives 0.44% (n = 320,000); inhibition, % at 5.96 µM;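 active means percent inhibition above a per-plate cutoff, the plate mean of test compounds plus 3 SD, cut at about 30% in these data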;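 further: 0% = DMSO wells with GLD-1 and probe and 100% = wells lacking GLD-1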
MEX-5 binding – C. elegans MEX-5 TCR-2 RNA binding activity; Q9XUB2; MEX-5/FITC-TCR2 RNA binding, fluorescence polarization; hits give low values; activity score (negative = inhibition of binding), % at 10 µM; actives 0.38% (n = 300,000);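 active means inhibition past about -25% in most replicates, and total fluorescence under double the plate's negative control median, limit read from the data; inconclusive means replicates evenly split on the limit, or fluorescence at least double controls; inactive means too little inhibition in most replicates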;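 further: 0% = DMSO and -100% = 5 µM competing unlabeled TCR2 RNA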
MCL1-BIM inh – MCL1-BIM-BH3 interaction inhibition (human). actives 0.68% (n = 320,000). AID 2057. inhibition, % at 10.9 µM. Q07820. GST-MCL1 / FITC-Bim-BH3 fluorescence polarization;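 active means inhibition above the mean inhibition of all tested compounds plus 3 SD, set per campaign, cut at about 40% in these data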;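 further: 0% = DMSO wells and 100% = unlabeled Bim-BH3 peptide control; higher means more loss of mP so more displacement of Bim peptide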
BCLXL inh – blocks human Bcl-xL binding to Bim BH3 peptide. inhibition, % at 10.9 µM. GST-Bcl-xL / FITC-Bim BH3 peptide fluorescence polarization. Q07817. actives 0.7% (n = 320,000);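 active means inhibition above the mean of all tested compounds plus 3 SD, cutoff set per campaign, cut at about 30% in these data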;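 further: 0% = DMSO wells and 100% = unlabeled Bim-BH3 peptide competitor; inhibitors lower millipolarization by displacing the labeled peptide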
Starred values were filed as active, the others as inactive; ? = inconclusive; nt = not tested or not shown; + = active, no number; ! = not active in a repeat.

SMILES | EBV gp42 inh | eLon inh | GLD-1 RNA inh | MEX-5 binding | MCL1-BIM inh | BCLXL inh
N#CC(C#N)=Cc1ccc(N2CCOCC2)cc1 | -55.1 | -22.5 | 0.1 | -27.3* | -10.5 | -2.4
CCn1c(O)c(C=Nc2ccc(N3CCOCC3)c(Br)c2)c(=O)n(CC)c1=S | -11.7 | -5.5 | -0.7 | 1.5 | 1.4 | 2.0
N#CCC(=O)NN1Cc2ccccc2C1=N | -15.3 | -4.8 | -0.1 | 1.2 | 1.6 | 75.1*
CN/C=C(/Cl)P(=O)(OC(C)C)OC(C)C | nt | -4.8 | 4.4 | nt | 3.2 | 2.3
COC(=O)Cn1cc(C=C2C(=O)NC(=O)NC2=O)c2ccccc21 | nt | -34.7 | -16.6 | -27.1* | -5.7 | -4.8
NC(=O)Cn1cc(C=C2C(=O)NC(=O)NC2=O)c2ccccc21 | nt | 4.8 | nt | -74.3* | nt | nt
Cc1ccc2c(c1N)C(=O)c1ccccc1C2=O | nt | 5.6 | -3.6 | nt | 41.8* | 47.4*
CCOC(=O)c1c(C)n(Cc2ccccc2)c2ccc(OCC(O)CNC(C)(C)C)cc12 (stereo unspecified) | nt | -8.4 | 0.0 | 1.7 | 1.7 | 0.1
C[CH2][Hg][S]c1ccccc1C(=O)O | nt | 0.3 | 8.3 | nt | 15.4 | 14.6
Cc1nc2ccccc2c(=O)n1-c1cccc(O)c1 | -8.6 | -1.3 | -3.6 | 1.1 | 0.9 | 3.1
CCOC(=O)[C@]12Cc3cc(C)ccc3[C@H]1N(C1CCCCC1)C(=O)c1cc(OC)ccc12 | nt | 4.6 | nt | nt | nt | nt
O=[N+]([O-])/C=C/c1c(Cl)cccc1Cl | nt | -5.2 | nt | nt | nt | nt
CN(C)[C@@H]1C(=O)C(C(N)=O)=C(O)[C@@]2(O)C(=O)C3=C(O)c4c(O)ccc(Cl)c4[C@@](C)(O)[C@H]3C[C@@H]12 | nt | -9.4 | -0.6 | 1.5 | 13.8 | 5.2
Cc1[nH]nc2ccc(-c3cncc(OC[C@@H](N)Cc4c[nH]c5ccccc45)c3)cc12 | nt | -5.7 | nt | nt | nt | nt
CC12CC(=O)C3C(CCC4CC(=O)C=CC43C)C1CCC2=O (stereo unspecified) | nt | -7.8 | nt | nt | nt | nt
COc1ccc(CN2C(=O)NC(=O)/C(=C\c3cc(OC)c(OC)c(OC)c3)C2=O)cc1 | -9.5 | -18.7 | -16.3 | -4.0 | -1.5 | -8.6
CCn1c(O)c(C=Nc2ccc(N3CCOCC3)cc2)c(=O)n(CC)c1=S | 176.8* | -31.6 | -36.6 | ? | -82.2 | -27.6
COc1ccc(CN2C(=O)NC(=O)/C(=C\c3ccco3)C2=O)cc1 | -10.9 | -103.3 | -52.7 | -46.4* | -21.1 | -30.2
CCN(CC)c1ccc(N=Cc2c(O)n(Cc3ccccc3)c(=O)[nH]c2=O)cc1 | -8.5 | -9.9 | -5.4 | -29.5*! | -19.3 | -4.9
COc1cccc(N2C(=O)NC(=O)/C(=C/c3ccc4c(c3)Cc3ccccc3-4)C2=O)c1 | 2.3 | -19.4 | -3.8 | -42.8* | 2.4 | 1.0
CCCCn1c(C)c(C(=O)O)c2cc(OC)c3ccccc3c21 | nt | -2.3 | 6.7 | 0.2 | 4.0 | -0.2
CN(C)[C@@H]1C(=O)C(C(N)=O)=C(O)[C@@]2(O)C(=O)C3=C(O)c4c(O)cccc4[C@@](C)(O)[C@H]3[C@H](O)[C@@H]12 | 4.2 | 37.2 | 92.8* | -84.1* | + | 153.4*
C[C@@]12N[C@@H](Cc3ccccc31)c1ccccc12 | nt | -3.6 | 0.7 | 4.7 | -0.8 | 3.0
O=C(N/N=C/c1c(O)n(Cc2ccccc2)c(=O)[nH]c1=O)c1ccccc1O | -9.6 | -19.4 | 0.8 | -35.7* | 9.5 | 6.7
O=C1NCN(c2ccccc2)C12CCN(C(c1ccccc1OC(F)(F)F)c1nnnn1-c1ccc3c(c1)OCCO3)CC2 (stereo unspecified) | nt | -6.9 | nt | nt | nt | nt
C[C@@H]1CN([C@H](C)CO)C(=O)CCCn2nncc2CO[C@@H]1CN(C)C(=O)Oc1ccc2ccccc2c1 | nt | -4.6 | nt | nt | nt | nt
Cc1ccc(-c2nc3ccccc3c(=O)n2-c2cccc(O)c2)cc1 | 13.0 | 5.8 | 6.0 | -5.1 | 24.1 | 31.3*
O=c1[nH]c(=O)n(Cc2ccccc2Cl)c(O)c1/C=C1/C=CC=N1 | 57.5* | -40.2 | -19.7 | -9.7 | -68.4 | -13.5
CCOc1ccc(-n2c(O)c(C=Nc3ccc(N(CC)CC)cc3)c(=O)[nH]c2=O)cc1 | 82.5* | 1.0 | 0.2 | -19.4 | -9.7 | -7.6

From PubChem
